In PubChem BioAssay AID1159580 (chemical genetic matrix, 2015):
Values joined by “and” are separate entries in the source; they are usually repeats but may differ in a detail not shown here. Equal values may be shown once. Hit rate of the full screen: of about 5,500 compounds, about 2,000 (36%) were called active. Not shown: some 18% with an inconclusive outcome. Rule as the data show it: active = normalized growth mostly below about 0.91 (no sharp cut-off); inconclusive = no clear call, values can overlap the other calls; inactive = mostly above about 0.92. The list shows a part of the results.

Assay: chemical genetic growth profiling, strain panel (AID 1159580);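 also: tested at 20 µM; growth read once vehicle control cultures reached saturation at 30 °C; 1 = growth at the plate median or of vehicle wells; lower values mean less growth of the strain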
Conditions: S. cerevisiae deletion strains, growth OD

Measured: normalized growth

COc1ccc2c(c1OC)C(=O)OC2[C@H]1c2c(cc3c(c2OC)OCO3)CCN1C (some centres not stated)
inactive: locus YAL013W, strain DEP1, stronger effect = lower value 1.01 | locus YAL021C, strain ccr4, stronger effect = lower value 1.02 | locus YAL026C, strain drs2, stronger effect = lower value 1.02 | locus YAL030W, strain snc1, stronger effect = lower value 1.02 | locus YBL061C, strain skt5, stronger effect = lower value 1.01 | locus YBR009C, strain hhf1, stronger effect = lower value 1.02 | locus YBR021W, strain FUR4, stronger effect = lower value 1.01 | locus YBR023C, strain chs3, stronger effect = lower value 1.02 | locus YBR171W, strain sec66, stronger effect = lower value 1.01 | locus YBR229C, strain ROT2, stronger effect = lower value 1.01 | locus YBR231C, strain swc5, stronger effect = lower value 1.01 | locus YBR279W, strain paf1, stronger effect = lower value 1.01 | locus YCL011C, strain gbp2, stronger effect = lower value 1.02 | locus YCL016C, strain dcc1, stronger effect = lower value 1.02 | locus YCL029C, strain bik1, stronger effect = lower value 0.987 | locus YCL061C, strain MRC1, stronger effect = lower value 1.01 | locus YCL069W, strain vba3, stronger effect = lower value 1.01 | locus YCR088W, strain abp1, stronger effect = lower value 1.01 | locus YDL005C, strain med2, stronger effect = lower value 0.995 | locus YDL035C, strain GPR1, stronger effect = lower value 1.01 | locus YDL040C, strain nat1, stronger effect = lower value 1 | locus YDL074C, strain BRE1, stronger effect = lower value 1.04 | locus YDL101C, strain DUN1, stronger effect = lower value 1 | locus YDL134C, strain PPH21, stronger effect = lower value 1.01 | locus YDL185W, strain tfp1, stronger effect = lower value 0.966 | locus YDL192W, strain arf1, stronger effect = lower value 0.968 | locus YDR001C, strain nth1, stronger effect = lower value 1 | locus YDR069C, strain doa4, stronger effect = lower value 1.02 | locus YDR101C, strain arx1, stronger effect = lower value 0.995 | locus YDR137W, strain rgp1, stronger effect = lower value 1.04 | locus YDR159W, strain sac3, stronger effect = lower value 0.953 | locus YDR162C, strain NBP2, stronger effect = lower value 0.983 | locus YDR195W, strain ref2 0.993 | locus YDR297W, strain sur2, stronger effect = lower value 1.02 | locus YDR318W, strain mcm21, stronger effect = lower value 0.965 | locus YDR334W, strain swr1, stronger effect = lower value 1 | locus YDR335W, strain msn5, stronger effect = lower value 1.01 | locus YDR388W, stronger effect = lower value 0.985 | locus YDR392W, strain spt3, stronger effect = lower value 0.892 | locus YDR502C, strain sam2, stronger effect = lower value 0.984 | locus YEL003W, strain gim4, stronger effect = lower value 1.02 | locus YEL037C, strain rad23, stronger effect = lower value 1 | locus YEL061C, strain CIN8 (second series), stronger effect = lower value 0.996 | locus YEL061C, strain CIN8, stronger effect = lower value 1 | locus YER015W, strain faa2, stronger effect = lower value 1.01 | locus YER016W, strain bim1, stronger effect = lower value 1 | locus YER110C, stronger effect = lower value 0.994 | locus YER111C, strain swi4, stronger effect = lower value 1.01 | locus YER155C, strain BEM2 (second series), stronger effect = lower value 0.98 | locus YER155C, strain BEM2, stronger effect = lower value 0.992 | locus YER167W, strain BCK2, stronger effect = lower value 1 | locus YFR010W, strain ubp6, stronger effect = lower value 1 | locus YGL078C, strain dbp3, stronger effect = lower value 0.989 | locus YGL086W, strain mad1, stronger effect = lower value 1.01 | locus YGL167C, strain pmr1, stronger effect = lower value 1.01 | locus YGL173C, strain kem1, stronger effect = lower value 1.01 | locus YGL227W, strain vid30, stronger effect = lower value 1.01 | locus YGL240W, strain doc1, stronger effect = lower value 1.02 | locus YGL248W, strain PDE1, stronger effect = lower value 1.01 | locus YGL253W, strain hxk2, stronger effect = lower value 1.02 | locus YGR135W, strain pre9, stronger effect = lower value 0.986 | locus YGR252W, strain gcn5, stronger effect = lower value 1.19 | locus YHR013C, strain ard1, stronger effect = lower value 1.02 | locus YHR027C, strain rpn1, stronger effect = lower value 1.01 | locus YHR030C, strain SLT2, stronger effect = lower value 0.995 and 0.993 | locus YHR079C, strain IRE1 (second series), stronger effect = lower value 0.978 | locus YHR079C, strain IRE1, stronger effect = lower value 0.999 | locus YHR094C, strain hxt1, stronger effect = lower value 0.988 | locus YHR129C, strain ARP1, stronger effect = lower value 0.999 | locus YHR142W, strain chs7, stronger effect = lower value 1 | locus YHR200W, strain rpn10, stronger effect = lower value 0.98 | locus YIL066C, strain RNR3, stronger effect = lower value 1.01 | locus YIL073C, strain SPO22, stronger effect = lower value 0.857 | locus YIL125W, strain kgd1, stronger effect = lower value 0.986 | locus YIR030C, strain dcg1, stronger effect = lower value 0.997 | locus YJL092W, strain hpr5, stronger effect = lower value 1.01 | locus YJL095W, strain BCK1 (second series), stronger effect = lower value 1.01 | locus YJL095W, strain BCK1, stronger effect = lower value 1.02 and 1 | locus YJL115W, strain asf1, stronger effect = lower value 1.01 | locus YJL129C, strain trk1, stronger effect = lower value 0.995 | locus YJL134W, strain LCB3, stronger effect = lower value 0.996 | locus YJL154C, strain vps35, stronger effect = lower value 1.02 | locus YJL164C, strain tpk1, stronger effect = lower value 1.03 | locus YJL166W, strain qcr8, stronger effect = lower value 1 | locus YJL168C, strain set2, stronger effect = lower value 0.987 | locus YJL187C, strain SWE1 (second series), stronger effect = lower value 0.997 | locus YJL187C, strain SWE1, stronger effect = lower value 1.02
